Bioassay records: PubChem, National Center for Advancing Translational Sciences (NCATS)
Pf Dd2 growth: qHTS Primary assay for Inhibitors of Plasmodium falciparum Dd2 growth in vitro; P. falciparum Dd2 growth, SYBR Green, 72 h; actives 4.3% (n = 120,000); AID 1347417, 2020; Potency, µM (titrated, usually from 28.9 µM), without a hit: top-dose activity, negative = inhibition, most hits filed as inhibitors; active = well fitted inhibition curve with a large enough effect;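 note: plate controls were DMSO vehicle for no effect and reference drug for full effect; nearly all actives have a fitted effect of over 65% in size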
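Readout: SYBR Green fluorescence, 485 nm excitation, 535 nm emission, after ~16 h lysis at 37C. Before that, Dd2-infected red cells (2.5% hematocrit) grew 72 h with compound, 29 uM top final concentration.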
The depositor's hits bear a star; i = inactive; [ ] = remark or other dose. Shown is part of a subset that was picked to be rich in hits. Potency is the fitted concentration of half-maximal effect.

SMILES | Pf Dd2 growth
CN(C)c1ccc(C(=O)NC[C@H]2O[C@@H](CO)[C@@H](O)[C@H]2N2CCN(c3ccccc3)CC2)cc1 | i
O=C(NC1CCCN(c2nc3ncccc3o2)C1)c1ccccc1Cl (stereo not given) | i
COC[C@H]1CCCN1Cc1cn(Cc2ccccc2)nc1-c1cc2ccccc2o1 | 7.9µM*
CCOc1ccc(NC(=O)N(Cc2c[nH]c3ccccc23)C2CCCCC2)cc1 | -30%
COC(=O)c1ccccc1NC(=O)Cn1c(=O)nc(-c2ccccc2)c2cc(Cl)ccc21 | -3%
CCNC(=O)Nc1ccc([C@@H](O)[C@H]2COCC(=O)N2CCOCC)cc1 | 34%[44.1 µM]
O=C(NC[C@H]1Cn2ccnc2CO1)c1ccccc1 | 21%[44.1 µM]
CC(=O)N1CCC(N2C[C@H](O)C[C@H]2c2nc(-c3cccc(C)c3)no2)CC1 | i
COc1cccc(CNC(=O)C2=C(C)C(=O)OC23CCCCCC3)c1 | -20%
COCCC(=O)N1CCC(N2C(=O)C(OCC3CC3)C23CCOCC3)CC1 (stereo not given) | -1%
CCCCn1cc(S(=O)(=O)c2ccc(C)c(C)c2)c(=O)c2cc(F)c(N3CCCC(C)C3)cc21 (stereo not given) | -7%
NC(=O)C1CCN([C@H]2[C@@H]3OC[C@@H](O3)[C@@H](NCc3ccncc3)[C@@H]2O)CC1 | 17%[44.1 µM]
CCCN1CCN(C(=O)c2ccc3c(c2)n(CC)c(=O)c2ccnn23)CC1 | i
O=C(Nc1ccccc1)c1nc2c(o1)CCN(Cc1cccs1)CC2 | -26%[44.1 µM]
COc1ccc(-c2noc(-c3cccn3CC(=O)Nc3ccc(F)cc3)n2)cc1F | 3.2µM*
COC(=O)c1c(NC(C)=O)c2cc(NC3CCN(C(C)=O)CC3)cnc2n1CC1CCCO1 (stereo not given) | -1%
Cc1ccsc1CN1CCCC2(Cc3ccccc3CNC2=O)C1 (stereo not given) | -27%
COc1ccc(-c2cn3c(n2)N(C(=O)Cn2ccnc2)CCC3)cc1 | 6%
O=c1[nH]c(N2CCOCC2)nc2c1CCN(Cc1cccc(Br)c1)CC2 | -5%[5.79 µM]
Cc1ccc(C)c(NC(=O)Cn2ccn3nc(-c4ccc(F)cc4)c(CO)c3c2=O)c1 | 11%
CC(C)CN(CC1CN(C(=O)Nc2ccccc2)CCO1)C(=O)c1ccccc1F (stereo not given) | i
Cc1noc([C@H]2CCN(C(=O)NCc3ccc(F)cc3)C[C@H]2NC(=O)C2CCOCC2)n1 | 20%
Cc1ccc(NC(=O)CN2C(=O)CCSc3ccc(S(=O)(=O)N4CCCC4)cc32)cc1 | i
Cc1c(Cl)cccc1-n1ncc(C(=O)Nc2ccc(F)cc2F)c1C1CCN(C(=O)OC(C)(C)C)CC1 | -3%
Cc1cn2nc(-c3nc(C4CCCN(C(=O)c5sccc5C)C4)no3)cc2c(=O)[nH]1 (stereo not given) | 4.5µM*
SMILES | Pf Dd2 growth
Cc1ccc(-c2noc([C@@H]3Cc4nc[nH]c4CN3Cc3ccc(N(C)C)cc3)n2)cc1 | i
O=C1NCc2ccccc2CC12CCN(Cc1ccncc1Cl)C2 (stereo not given) | 10%
CC1=C[C@@H](CNC(=O)C2CC2)[C@H](C(C)C)C[C@H]1Cc1nc2ncccc2[nH]1 | -6%[44.1 µM]
CCN(CC)c1ccc(C(=O)N2CCC(c3c[nH]c4ccccc34)(c3c[nH]c4ccccc34)CC2)cc1 | 4µM*
CCc1ccc(NC(=O)N(Cc2ccc(C)cc2)Cc2cccn2-c2nnc(N3CCCC3=O)s2)cc1 | 13µM*
CCC(=O)N1Cc2ccccc2OC2(CCN(C)CC2)C1 | i
Cc1oc2ccn(Cc3cccc(F)c3)c(=O)c2c1C(=O)N(C)Cc1ccccc1 | i
Cc1cccc(C)c1Nc1sc(C(=O)c2ccccc2)c(N)c1S(=O)(=O)c1ccccc1 | i
COc1cccc(-c2cc(-c3ccccc3)nc3c(C)noc23)c1 | 14µM*
CCOc1ccc(C(=O)Nc2ccc(S(=O)(=O)Nc3nc(C)cc(C)n3)cc2)cc1OC | 9%
COc1cc(NC(=O)Cn2ccn(Cc3ccccc3OC)c(=O)c2=O)cc(OC)c1 | 34%
Cc1ccc(NC(=O)CCS(=O)(=O)c2cc(Br)cc3c2N(C(=O)C2CC2)CC3)cc1 | 1µM*
COCCn1c(COc2cccc(-n3nnnc3C)c2)nnc1C1CC(N)C1 (stereo not given) | -18%
Cc1cnc(CC2CCN(Cc3ccc(F)cc3F)C2)n1CC1CC1 (stereo not given) | -5%
Cc1ccc(CSc2nc3ccncc3n2Cc2nc(-c3ccc(Cl)cc3)oc2C)cc1 | 5%
CCCCCCSc1nnc2c(n1)OC(C)Nc1ccc(Br)cc1-2 (stereo not given) | 4%
O=C1CC2(CCN(Cc3ccc(F)cc3)CC2)Oc2ccccc2N1 | i
COc1ccc(-c2ccnc(N[C@H]3CO[C@H]4[C@@H]3OC[C@H]4OC(=O)Nc3ccc(C(C)(C)C)cc3)n2)cc1 | i
